Compound activity deposited in PubChem BioAssay by National Center for Advancing Translational Sciences (NCATS).
This is a sample that favours compounds with a hit; in the whole collection about 5.2% have one here.
FBPA coupling cs: inhibits coupling enzyme system, counter-screen for aldolase hits. activity change, negative = inhibition, % at 58.2 µM, hits read low. actives 0.67% (n = 290,000). coupling enzyme system counterscreen, AmpLite Red fluorescence; in the data active = activity change below about -30%
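Final compound at 57.5 uM, incubated 10 min at RT with coupling enzyme reagent (glyceraldehyde-3-phosphate), then 20 min with substrate and AmpLite Red detection. Fluorescence read at 525/598 nm; tests interference with the coupling assay, not aldolase inhibition.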
Tau ThT inhib: blocks human tau fibril formation measured by thioflavin T; P10636; recombinant tau K18 P301L, heparin-induced fibrillization, ThT fluorescence; Potency, µM (top dose mostly 57.4 µM), for the others: top-dose activity, negative = inhibition, usual class: inhibitors; actives 2.1% (n = 270,000); also: potency is read from the fitted curve at half-maximal effect; nearly all actives have a fitted effect of over 55% in size
Target sequence (P10636 561-689 P618L limits assumed): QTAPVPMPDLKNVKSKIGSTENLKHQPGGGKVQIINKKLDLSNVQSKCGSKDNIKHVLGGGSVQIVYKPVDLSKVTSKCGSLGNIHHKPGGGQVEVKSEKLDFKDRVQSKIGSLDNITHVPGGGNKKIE
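Heparin-induced (20 uM) aggregation of recombinant human K18 P301L tau, 15 uM unlabeled with 0.24 uM labeled, pH 7 acetate buffer, 6 hr at 37 C with compound. Fibrils quantified by 30 uM ThT fluorescence after 1 hr ambient incubation.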
Tau fluor counter: counter-screen for tau fibril formation inhibitors; tau K18 P301L (four-repeat tau fragment) Alexa594 fluorescence, heparin fibrillization; Potency, µM (titrated, usually from 57.7 µM), without a hit: at the highest dose activity change, negative = decrease; actives 0.93% (n = 280,000); also: potency is read from the fitted curve at half-maximal effect; nearly all actives have a fitted effect of over 55% in size
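Human K18 P301L tau (15 uM unlabeled plus 0.24 uM Alexa 594-labeled, final) in 100 mM sodium acetate pH 7 was mixed with compound and 20 uM heparin and incubated 6 hr at 37 C.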
Sfp PPTase inh: blocks B. subtilis Sfp PPTase activity. Potency, µM, for the others: largest response in the series, negative = inhibition, usual class: inhibitors. actives 3.5% (n = 310,000). Q9F4F7. Biochemical Sfp PPTase activity, qHTS. AID 1490;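 also: the enzyme is Sfp with the accession as filed and its product quenches rhodamine fluorescence; potency is read from the fitted curve at half-maximal effect; 0% = enzyme reaction without inhibitor and -100% = no enzyme wells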
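Fluorescence-quenching assay: 15 nM Sfp-PPTase preincubated 15 min at room temperature with compound, then 5 uM rhodamine-CoA and 12.5 uM BHQ-2-labelled YbbR peptide added. Fluorescence (ex 525/em 598 nm) read at start and after 30 min; difference gives rate.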
Tau FP inhib: inhibitors of human tau fibril formation. P10636. K18 P301L tau heparin fibrillization, Alexa594 FP, 6 h. Potency, µM (titrated, usually from 57.7 µM), for the others: at the top dose activity, negative = inhibition, actives largely listed as inhibitors. actives 0.39% (n = 280,000); also: potency is read from the fitted curve at half-maximal effect; nearly all actives have a fitted effect of over 55% in size
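Recombinant K18 P301L […], labeled with Alexa 594 at 0.24 uM over 15 uM unlabeled; heparin inducer 20 uM final; 37 C, 6 hr; FP endpoint.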
Active calls of the source: *; ? = inconclusive; . = no result given; ! = not active in a repeat; [ ] = remark or other dose. Unless noted, calls follow the shape of the dose curve; as a rule, active = well fitted curve in the direction sought with a large enough effect; inconclusive = small, poorly fitted or top-dose-only effect, or another doubt; inactive = no such curve, though single readings can be large; an effect the other way counts as inactive or inconclusive. Unless noted, % is scaled to controls: 0 for no effect and ±100 for the full control effect.

SMILES	FBPA coupling cs	Tau ThT inhib	Tau fluor counter	Sfp PPTase inh	Tau FP inhib
CCOc1ccc(NC(=O)c2ccco2)cc1	3	-9%	5%	9%	14%
CC(C)=NNc1nc(-c2ccc([N+](=O)[O-])cc2)cs1	-1	8.9µM*	-29%	-22%	10%
N#CCCCSc1nnnn1-c1cc(C(F)(F)F)cc(C(F)(F)F)c1	2	5%	-10%	-2%	-2%
Cn1c(=O)n(C/C=C/c2ccccc2)c(=O)c2c1nc1n2CCN1c1ccccc1	.	?	-15%	.	-4%
O=C(Cn1c2ccccc2c(=O)c2ccccc21)N/N=C/c1cc([N+](=O)[O-])ccc1N1CCCCCC1	1	-6%	-12%	11µM*	-4%
CCCN1CCC(=O)N(C(CSc2ccc(Br)cc2)c2ccccc2)CC1 (stereo not drawn)	12	.	.	11%	.
Cc1ccccc1NC(=O)CSCC(=O)Nc1ccccc1C	-1	-9%	-4%	2%	4%
Cc1ccccc1C(=O)Nc1ccccc1-c1nnn(CC(=O)Nc2ccc3c(c2)OCCO3)n1	-1	12%	?	56µM*	?
CSC1=NSC2=NC(=O)/C(=C\c3coc4ccccc4c3=O)C(=N)N12	5	14µM*	?	-4%	?
COc1cccc(C2=NN(C(C)=O)C(c3cn(-c4ccccc4)nc3-c3cccs3)C2)c1 (stereo not drawn)	.	-8%	-9%	.	3%
Cc1ccc(CNC(=O)CN2CCC(C(N)=O)CC2)cc1	-2	8%	7%	11%	4%
CCOc1ccc2c(c1)n([O-])c1c([n+]2=O)CCCC1	-58*	20µM*	-22%	20µM*	?
O=C1N=C(N2CCOCC2)S/C1=C/c1cc2c(cc1[N+](=O)[O-])OCO2	1	18µM*	?	7%	?
COc1ccccc1NCC(=O)N/N=C/C=C/c1ccccc1	-5	14µM*	?	-19%	4%
COc1cccc(/C=C/C(=O)c2c(O)cc(C)oc2=O)c1O	-2	?	-27%	5%	-4%
CC(=O)N1CCN(c2ccc(NCc3cccc4ccccc34)cc2)CC1	-3	.	.	-22%	.
O=C(NCc1ccco1)c1cnccn1	3	-3%	6%	40µM*	-6%
Cn1cc(P(=S)(N2CCOCC2)N2CCOCC2)cc1P(=O)(N1CCOCC1)N1CCOCC1	1	2%	4%	50µM*	-5%
S=c1[nH]nc(-c2ccco2)n1/N=C/C(Cl)=C/c1ccccc1	-2	14µM*	?	?	?
Cn1c(SCC(=O)N/N=C/c2ccccn2)nnc1-c1ccccc1	4	-17%	-8%	45µM*	1%
C(=N\Nc1ccccn1)/c1c[nH]c2ccccc12	0	7.1µM*	14µM*[quencher]	?	9%
c1ccc(-c2cn3nc(-c4ccccc4)cnc3n2)cc1	-6	4%	3%	1%	11%
COc1ccc(C(=O)Nc2nc3ccc(OC)cc3s2)cc1	-4	.	.	-6%	.
CC(=O)c1[nH]c(C)c(C(=O)NCc2ccc(Cl)cc2)c1C	.	-11%	-11%	.	8%
COc1ccc(CCN(Cc2ccccn2)C(=S)Nc2cccc(SC)c2)cc1OC	-5	-14%	?	45µM*	6%
SMILES	FBPA coupling cs	Tau ThT inhib	Tau fluor counter	Sfp PPTase inh	Tau FP inhib
CC(NC(=O)CCn1c(=O)c2cccn2c2ccc(F)cc21)c1ccccc1 (stereo not drawn)	.	-1%	-7%	.	-7%
CN(C)c1ncc2nc(CCc3ccccc3)c(=O)n(CCc3ccccc3)c2n1	-1	.	.	-4%	.
CCCCC(C)/C=C(C)/C=C(\C)C(=O)NC1=CC(O)(/C=C/C=C/C=C/C(=O)NC2=C(O)CCC2=O)C2OC2C1=O (stereo not drawn)	2	.	.	?	.
Cc1cccn2c(=O)cc(CSc3nnc(NC(=O)COc4ccc(F)cc4)s3)nc12	.	-9%	-9%	.	4%
Cn1c(=O)c2c(-c3ccccc3)n3c(c2n(C)c1=O)C(c1cccc([N+](=O)[O-])c1)Nc1ccccc1-3 (stereo not drawn)	.	?	-5%	.	?
C[C@H]1C[C@@H]2[C@H]3CCC4=CC(=O)C=C[C@@]4(C)[C@@]3(Cl)[C@@H](O)C[C@]2(C)[C@]1(OC(=O)c1ccco1)C(=O)CCl	-4	.	.	35µM*	.
NS(=O)(=O)c1ccc(Nc2nc(-c3ccc(F)cc3)cs2)cc1	-6	?	16µM*[quencher]	1%	12%
Cc1ccc2onc(CNC(=O)Nc3cc(F)ccc3F)c2c1	.	-4%	-24%	.	?
CCOC(=O)COc1ccc(/C=C/[N+](=O)[O-])c(OCC(=O)OCC)c1	0	?	7%	-30%	9%
O=C(Nc1ccccc1)Nc1cc(OCC(F)(F)F)cc(OCC(F)(F)F)c1	-5	-15%	?	7%	11µM*
C#CCOCCOCCOCCNc1nc(N2CCN(C(=O)[C@H]([C@@H](C)CC)n3cc([C@@H](N)CO)nn3)CC2)nc(N2CCN(C(=O)[C@H](Cc3cc4ccccc4[nH]3)n3cc([C@@H](N)C(C)CC)nn3)CC2)n1 (stereo partly drawn)	-6	?	5%	50µM*	2%
c1ccc(-c2nc3ccccc3[nH]2)cc1	-3	.	.	20%	.
Cc1ccc(NC(=S)NCC23C=CC(O2)C2C(=O)N(c4ccc(C)cc4)C(=O)C23)cc1 (stereo not drawn)	1	-15%	-5%	35µM*	9%
CNc1cc(N2CCN(S(=O)(=O)N(C)C)CC2)ccc1[N+](=O)[O-]	-2	16µM*	-2%	10%	-2%
O=C(O)C(=O)/C(=C\c1ccc([N+](=O)[O-])cc1)c1ccc2ccccc2n1	4	16µM*	-24%	45µM*	2%
Nc1c[n+](N2CCOCC2)no1	6	7.1µM*	-21%	8%	?
Cc1cc(-n2c(SCc3ccccc3F)nc3n[nH]c(C)c3c2=N)ccc1Cl	-1	5%	-21%	16%	18µM*
C/C(=N/Nc1nc(-c2ccc(Cl)cc2)cs1)c1cccs1	1	?	?	40µM*	3%
CCN(CC)c1cc(C)c2cc(NC(=O)CNC(C)=O)ccc2n1	0	0%	3%	20%	-1%
COc1cc(C=C2C(=O)c3ccccc3C2=O)ccc1O	-7	?	-18%	-9%	-5%
CCOC(=O)C1=C(C)N(c2ccc(OC)cc2)C(=O)/C1=C\c1cccs1	0	?	-16%	10%	?
Cc1nc(SCc2cc(=O)c3cccc(F)c3[nH]2)n[nH]1	.	0%	0%	.	0%
CCOC(=O)C1(C)C=C(Nc2cccc(C(=O)O)c2)C(=O)N1c1ccccc1 (stereo not drawn)	.	-12%	-13%	.	5%
N[C@@H](CCS(=O)O)C(=O)O	.	-14%	-23%	40µM*!	-5%
COc1ccc(S(=O)(=O)NCCSCc2ccco2)cc1OC	4	?	-12%	28µM*	-2%
Cc1cccc(-c2nc(SCC(=O)Nc3ccc4c(c3)OCCO4)c(-c3ccccc3)[nH]2)c1	.	-14%	8.9µM*[quencher]	.	2%
Cc1ccc(OCCNc2ccc(C(F)(F)F)cc2[N+](=O)[O-])cc1	-1	?	-12%	14%	?
O=C(Nc1cccc(C(F)(F)F)c1)c1cccnc1	0	0%	-5%	6%	-3%
